Reference: PubChem BioAssay (EPA / NIEHS)
Results filed as inconclusive are left out. Activity calls are given as the source filed them. How the source made its calls: active means hit-call score of the fitted dose curve at least 0.9, where 1 is the maximum; inconclusive means response in the unintended direction; inactive means score below 0.9.

test: ACEA_ER_AUC_viability: ACEA Biosciences xCELLigence Real-Time Cell Analysis on Estrogen Receptor Agonism for Viability (AID 2283782);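 further: continuous compound exposure with impedance area under curve over 80 h; hit means loss of impedance signal meaning reduced cell growth or viability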
Summary of the method: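 T-47D human breast cells in phenol red-free RPMI1640 with 10% charcoal-stripped FBS were dosed with an 8-point 1:4 dilution series from 100 uM top final concentration, in duplicate. Impedance-based growth was followed for 80 h; AUC analysed versus DMSO.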

| Structure (SMILES) | outcome | AC50 |
| --- | --- | --- |
| N#Cc1ccccn1 | inactive |  |
| CCC[CH2][Sn]([CH2]CCC)([CH2]CCC)[O]C(=O)c1ccccc1 |  | 1.28 µM (active) |
| C=C(C)C#N | inactive |  |
| O=CC=O | inactive |  |
| C=CC(=O)N(C)C |  | 50 µM (active) |
| CCC(C)c1cccc(C(C)CC)c1O (centres undefined) |  | 77.1 µM (active) |
| O=C1C(Cl)=C(Cl)C(=O)c2ccccc21 |  | 16.7 µM (active) |
| CC1CCCCC1NC(=O)Nc1ccccc1 (centres undefined) |  | 26.2 µM (active) |
| CCCCCCCCCCCCCCCC[n+]1ccccc1 |  | 5.69 µM (active) |
| Nc1ccc(N=Nc2ccc(-c3ccc(N=Nc4c(S(=O)(=O)O)cc5cc(S(=O)(=O)O)c(N=Nc6ccccc6)c(O)c5c4N)cc3)cc2)c(N)c1 | inactive |  |
| O=P(O)(O)c1ccccc1 | inactive |  |
| Nc1ccc(Cl)cc1C(=O)c1ccccc1 | inactive |  |
| O=[N+]([O-])c1c(Cl)c(Cl)cc(Cl)c1Cl | inactive |  |
| BrCCBr | inactive |  |
| O=[N+]([O-])c1ccc2c3c(cccc13)CC2 | inactive |  |
| NC(=S)Nc1ccccc1 |  | 60.6 µM (active) |
| Oc1c(I)cc(I)cc1I |  | 87.9 µM (active) |
| ClCc1ccccn1 |  | 50 µM (active) |
| O=C(O)C(F)(F)C(F)(F)C(F)(F)C(F)(F)C(F)(F)C(F)(F)C(F)(F)C(F)(F)C(F)(F)C(F)(F)F | inactive |  |
| CC(=O)c1cc(C(C)(C)C)cc2c1CCC2(C)C | inactive |  |
| Cc1cc(=O)[nH]o1 | inactive |  |
| CC1CN1P(=O)(N1CC1C)N1CC1C (centres undefined) |  | 64.1 µM (active) |
| NC(=O)O | inactive |  |
| CCOC(=O)/C=C(C)/C=C/C[C@@H](C)CCCC(C)C |  | 87.8 µM (active) |
